# From PubChem BioAssay AID463173 (ICCB-Longwood Screening Facility, Harvard Medical School, 2010)
# In all, about 52,000 compounds went through this assay and about 4,300 (8.3%) were called active. The sample as a whole holds a higher share of actives than the screen did. Unmarked numbers belong to inactive results. Rule as the data show it: active = survival mostly below about 52% (no sharp cut-off); inactive = mostly above about 56%.
# System: DeltatarO mutant
# Test: S. aureus survival, RN4220 and DeltatarO strains – OD600, teichoic acid synthesis inhibitors, primary screen (AID 463173)
# Conditions: S. aureus RN4220 wild type/DeltatarO growth, OD600, 18 h, active compounds read low, screened at 18.75 µg/mL (by protocol)
row,Compound,survival
1,O=C(NCc1ccc(Cl)cc1)c1cnc2sc(N3CCCC3)nn2c1=O,72%
2,O=C(c1ccccc1)N1c2nc(-c3ccco3)nn2C2(CCCCC2)[C@@H]2CCCC[C@@H]21,62%
3,COc1ccccc1N1CCN(C(=O)c2c3c(nc4ccccc24)C(=O)N(C2CCCCC2)C3)CC1,94%
4,C(=N\N1CCN(c2ccccn2)CC1)/c1ccco1,100%
5,Cc1ccc(CNCc2cccn2-c2nnc(N3CCCC3)s2)cc1,86%
6,CN1C(C(=O)Nc2ccc(OC(F)(F)F)cc2)=CC(c2cccs2)=NS1(=O)=O,31% (active)
7,Cc1cccc(-c2nc(CN3CCCC(C(=O)N4CCN(c5cc(Cl)ccc5C)CC4)C3)c(C)o2)c1 (stereo not drawn),68%
8,COc1cccc2[nH]c(C(=O)NCc3ccc4c(c3)CCN4C(=O)c3ccc(F)cc3)cc12,84%
9,Cc1ccc(OC(=O)c2ccc3snnc3c2)cc1,115%
10,O=C(NC12CCC(O)C(SC1)/C2=N/O)c1ccccc1 (stereo not drawn),98%
11,COc1ccc(NC(=S)N(Cc2ccco2)Cc2cc3cc(C)c(C)cc3[nH]c2=O)cc1,38% (active)
12,CCCOc1ccc(C(=O)Nc2cccc(-c3nc4ccccc4[nH]3)c2)cc1,28% (active)
13,Fc1ccccc1Cc1cn2cc(-c3ccc(Cl)cc3)nc2s1,66%
14,Cc1nn(-c2ccccc2)c2c1N(CCCC(=O)NCc1ccc(Cl)cc1)C(=O)CS2,94%
15,CC1CCCN(S(=O)(=O)c2ccc3c(c2)CCN3C(=O)CCC(=O)O)C1 (stereo not drawn),96%
16,Cc1ccc(C)c(NC(=O)CN2C(=O)COc3ccc(Cl)cc32)c1,69%
17,Cc1ccc(C)c(NC(=O)C2CCN(S(=O)(=O)c3c(C)noc3/C=C/c3cccs3)CC2)c1,63%
18,CCCNC(=O)C1CCN(Cc2cc3ccccc3n2Cc2ccccc2)CC1,87%
19,CCN(CC)S(=O)(=O)c1nnc(NC(=O)c2ccc(C)cc2)s1,63%
20,Cc1nc(-n2nc(C)c(CCC(C)C)c2C)sc1C(=O)Nc1cccc(Cl)c1C,56% (active)

row,Compound,survival
1,O=C1CC(c2ccccc2)Cc2[nH]c(=O)c(C(=O)Nc3cccc(F)c3)cc21 (stereo not drawn),89%
2,COc1ccc(C(CN)c2c[nH]c3ccccc23)cc1 (stereo not drawn),107%
3,CCN(C(=O)c1cn(CC)c(=O)c2cc(OC)c(OC)cc12)c1ccc(C)c(C)c1,169%
4,CCCn1c2ccccc2c2cnn(CC(=O)NCC3CCN(Cc4ccc(F)cc4)CC3)c(=O)c21,68%
5,CCc1ccccc1NC(=O)CN(c1cc(C(F)(F)F)ccc1Cl)S(=O)(=O)c1ccccc1,44% (active)
6,COc1ccc2[nH]c(=O)c(CN(C(=O)Nc3ccccc3)C3CCCC3)cc2c1,78%
7,COC(=O)c1c(NC(=O)COc2cc(C)c(Cl)c(C)c2)sc2c1CCCC2,147%
8,Cc1ccc2nc(NS(=O)(=O)c3ccc(Cl)cc3)c(Nc3ccc(C(=O)O)cc3)nc2c1,109%
9,O=C(COc1ccccc1[N+](=O)[O-])Nc1cc(-c2nc3cc(Cl)ccc3o2)ccc1Cl,66%
10,CN(C)C(=O)c1ccc(NC(=O)Cn2nc(-c3ccccc3)c3ccccc3c2=O)cc1,39% (active)
11,Cc1cc(NC(=O)c2cc(-c3cccc(Cl)c3)on2)nn1Cc1ccc(Cl)cc1,43% (active)
12,CCCCOc1ccc(C(=O)Nc2sc3c(c2C(=O)OCC)CCCCC3)cc1,50%
13,O=C(CSc1ccccc1)Nc1ccc2c(c1)OCO2,100%
14,Cn1c(=O)[nH]c(=O)c2c1nc(N1CCOCC1)n2Cc1ccccc1,167%
15,O=C(CSc1nc2ccccc2n1Cc1ccc(F)c(Cl)c1)N1CCN(c2ccc(F)cc2)CC1,61%
16,Cn1c(C(=O)NCc2ccccc2F)cc2oc3ccccc3c21,55%
17,O=C(CSc1cn(CCNC(=O)c2ccccc2F)c2ccccc12)Nc1ccccc1F,80%
18,CCOC(=O)c1cc(-c2ccccc2)n(-c2cccc(C(=O)Nc3cccc(C(C)=O)c3)c2)c1C,89%
19,CCNC(=O)c1cnc2c(-c3ccccc3)c(C)nn2c1C,8% (active)
20,CC1=C(C(=O)Nc2ccc(C)cc2C)C(c2cc(Br)ccc2F)n2ncc(C(=O)Nc3ccc(C)cc3)c2N1 (stereo not drawn),89%

row,Compound,survival
1,C=CCn1c(O)c(CN2CCOCC2)c(C)c(C#N)c1=O,89%
2,O=C(c1ccccc1Cl)N1CCC(c2nc3ccccc3s2)CC1,57%
3,CCOC(=O)c1ccccc1NC(=O)c1cnc(N2CCOCC2)c2ccccc12,90%
4,COc1ccc(CCn2c(=O)c3cccnc3n(CC(=O)Nc3c(C)cc(C)cc3C)c2=O)cc1OC,90%
5,O=C(Nc1nnc(S(=O)(=O)N2CCCCC2)s1)c1ccc(Cl)cc1,37% (active)
6,CC1CCCCN1C(=O)CN1CCSc2ccccc21 (stereo not drawn),74%
7,CC1=C(c2ccc(C)c(C)c2)S(=O)(=O)N(Cc2ccc(C(=O)NCc3cccc(C)c3)cc2)C1=O,77%
8,O=c1[nH]cnc2scc(-c3ccsc3)c12,104%
9,O=C(c1ccccc1)N1CCCC(c2nc3c(nnn3Cc3ccc(F)cc3F)c(=O)[nH]2)C1 (stereo not drawn),101%
10,Cc1oc(-c2cccc(Cl)c2)nc1CN1CCCC(C(=O)NCc2ccc(Cl)cc2)C1 (stereo not drawn),-1% (active)
11,Cc1ccc(Cl)cc1NC(=O)Cn1nnc2sc3c(c2c1=O)CCC(C(C)(C)C)C3 (stereo not drawn),58%
12,O=C(NCCc1csc2nc(-c3cccc(F)c3)nn12)c1ccc(Br)o1,76%
13,CC(C)Oc1ccc(CNC(=O)c2ccc3nc(SCc4ccc(F)cc4)n(C)c3c2)cc1,101%
14,COc1cccc(NC(=O)CCNS(=O)(=O)c2ccc(Br)s2)c1,37% (active)
15,Cn1cc(-c2cc3n(n2)CCC(=O)N3CCCC(=O)NCc2ccccc2)c2ccccc21,92%
16,COc1ccc2oc(=O)c(C(=O)NCCc3c(C)[nH]c4ccc(Br)cc34)cc2c1,45%
17,Oc1ccc(Nc2ncnc3ccccc23)cc1,77%
18,Cc1ccc(-n2nc(C)c3c(C(F)(F)F)cc(-c4cccnc4)nc32)cc1Cl,53%
